The values below come from PubChem BioAssay (EPA / NIEHS).

Assay [1] deals with human Retinoid X Receptor beta (RXRb), RXRB (gene 6257) (UniProt P28702). Description: ATG_RXRb_TRANS: Attagene TRANS-FACTORIAL HepG2 Assay for human Retinoid X Receptor beta (RXRb) (AID 2283013; active means hit-call score of the fitted dose curve at least 0.9, where 1 is the maximum). Put shortly: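 HepG2 cells transiently transfected with multiplexed reporter units driven by GAL4-UAS and exogenous chimeric NR-Gal4 proteins; treated 24 h. Reporter mRNA measured by RT-PCR, 6-FAM labelling and capillary electrophoresis; gain-of-signal fitted versus DMSO baseline.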
Sequence of human Retinoid X Receptor beta (RXRb), RXRB (gene 6257) (P28702 whole entry, looked up, the tested form may be a part): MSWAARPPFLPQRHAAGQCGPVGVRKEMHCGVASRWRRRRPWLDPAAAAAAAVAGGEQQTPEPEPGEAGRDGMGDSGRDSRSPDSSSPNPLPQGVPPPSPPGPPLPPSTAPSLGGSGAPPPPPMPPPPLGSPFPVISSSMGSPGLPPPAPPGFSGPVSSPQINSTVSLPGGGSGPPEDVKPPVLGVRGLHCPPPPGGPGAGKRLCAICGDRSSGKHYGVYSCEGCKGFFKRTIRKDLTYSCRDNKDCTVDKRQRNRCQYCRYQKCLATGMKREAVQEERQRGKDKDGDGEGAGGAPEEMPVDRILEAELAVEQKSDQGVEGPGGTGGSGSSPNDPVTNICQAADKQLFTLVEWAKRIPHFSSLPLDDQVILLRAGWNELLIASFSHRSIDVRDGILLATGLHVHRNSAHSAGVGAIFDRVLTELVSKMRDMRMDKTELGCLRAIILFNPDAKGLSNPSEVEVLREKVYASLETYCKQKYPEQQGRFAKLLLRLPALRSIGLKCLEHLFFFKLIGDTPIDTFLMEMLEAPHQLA

The target in assay [2] is human Thyroid Receptor alpha (THRa1), THRA (gene 7067) (UniProt P10827). The experiment in a line: ATG_THRa1_TRANS: Attagene TRANS-FACTORIAL HepG2 Assay for human Thyroid Receptor alpha (THRa1) (AID 2283014; active means hit-call score of the fitted dose curve at least 0.9, where 1 is the maximum). Put shortly:
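HepG2 cells transiently transfected with chimeric NR-Gal4 and GAL4-UAS reporter units, dosed 24 h. Reporter mRNA quantified by RT-PCR, fluorescent labeling, HpaI digestion and capillary electrophoresis; gain-of-signal fit versus DMSO.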

Read-out in assay [3]: E-selectin (Homo sapiens) (UniProt P16581)
The experiment in a line: BSK_3C_Eselectin: BioMAP Diversity Plus: 3C Assay for Eselectin Biomarker Activity (AID 2283015).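 On outcome: cell surface E-selectin protein quantified by ELISA 24 h after dosing.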 The settings on record: primary human endothelial cells (HUVEC); actives raise or lower the signal. Put shortly: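 Primary human umbilical vein endothelial cells (3C system), read 24 h after compound addition; E-selectin measured by ELISA. Bidirectional curve fitting against DMSO baseline; cytotoxicity by parallel SRB total-protein staining.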

Read-out in assay [4]: Interleukin-1 alpha (IL1a), IL1A (gene 3552)
Description: BSK_BE3C_IL1a: BioMAP Diversity Plus: BE3C Assay for Interleukin-1 alpha (IL1a) Biomarker Activity (AID 2283016). To be noted: primary human bronchial epithelial cells; actives raise or lower the signal. The method, boiled down:
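Human primary bronchial epithelial cells (BE3C system) were dosed with compound and IL-1a measured by ELISA 24 h later. Activity was fitted bidirectionally against DMSO baseline; cytotoxicity was tracked in parallel cultures by SRB total-protein staining.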

Read-out in assay [5]: Monocyte Chemoattractant Protein-1 (MCP1), CCL2 (gene 6347)
Description: BSK_3C_MCP1: BioMAP Diversity Plus: 3C Assay for Monocyte Chemoattractant Protein-1 (MCP1) Biomarker Activity (AID 2283017). The settings on record: primary human endothelial cells (HUVEC); actives raise or lower the signal. Put shortly: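 Human umbilical vein endothelial cells (3C system) exposed to chemicals for 24 h; MCP-1 quantified by ELISA against the DMSO baseline with bidirectional fitting, and parallel SRB staining used to assess cytotoxicity.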

Read-out in assay [6]: Monocyte Chemoattractant Protein-1 (MCP1), CCL2 (gene 6347)
Description: BSK_4H_MCP1: BioMAP Diversity Plus: 4H Assay for Monocyte Chemoattractant Protein-1 (MCP1) Biomarker Activity (AID 2283018). The settings on record: primary human endothelial cells (HUVEC); actives raise or lower the signal. Put shortly:
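Human umbilical vein endothelial cells (4H system) dosed with chemical; MCP-1 measured by ELISA 24 h after dosing. Bidirectional curve fitting against DMSO negative control as baseline; parallel SRB total-protein staining tracks overt cytotoxicity.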

Read-out in assay [7]: Human Leukocyte Antigen - DR isotype (HLADR), HLA-DRA (gene 3122)
The experiment in a line: BSK_3C_HLADR: BioMAP Diversity Plus: 3C Assay for Human Leukocyte Antigen - DR isotype (HLADR) Biomarker Activity (AID 2283019). The settings on record: primary human endothelial cells (HUVEC); actives raise or lower the signal. The method, boiled down: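 HUVEC monoculture, HLA-DR measured by ELISA 24 h after chemical dosing. Fitted bidirectionally against DMSO baseline; parallel SRB staining assessed cytotoxicity, with 3C proliferation read by SRB at 48 h.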

Read-out in assay [8]: Interleukin-8 (IL8), CXCL8 (gene 3576)
The experiment in a line: BSK_3C_IL8: BioMAP Diversity Plus: 3C Assay for Interleukin-8 (IL8) Biomarker Activity (AID 2283020). To be noted: primary human endothelial cells (HUVEC); actives raise or lower the signal. The method, boiled down: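 Primary human umbilical vein endothelial cells (3C system) were exposed to test chemical for 24 h, then IL-8 was quantified by ELISA. Responses were fitted bidirectionally against DMSO vehicle as baseline.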

Read-out in assay [9]: Monokine induced gamma interferon (MIG), CXCL9 (gene 4283)
Description: BSK_3C_MIG: BioMAP Diversity Plus: 3C Assay for Monokine induced gamma interferon (MIG) Biomarker Activity (AID 2283021).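 On AC50: MIG protein level measured by immunoassay in the treated endothelial cultures.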 To be noted: primary human endothelial cells (HUVEC); actives raise or lower the signal. Put shortly:
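Primary human umbilical vein endothelial cells in the 3C system were exposed to chemical for 24 h, after which MIG was quantified by ELISA. Activity was fitted bidirectionally against DMSO as negative control and baseline.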

Assay [10] concerns the target human Vitamin D Receptor (VDR), VDR (gene 7421) (UniProt P11473). Description: ATG_VDR_TRANS: Attagene TRANS-FACTORIAL HepG2 Assay for human Vitamin D Receptor (VDR) (AID 2283022; active means hit-call score of the fitted dose curve at least 0.9, where 1 is the maximum). Put shortly: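 HepG2 cells were transiently transfected with GAL4-UAS reporter units and a chimeric VDR-Gal4 construct, then dosed for 24 hours. Reporter mRNA was quantified by RT-PCR, fluorescent labeling, HpaI digestion and capillary electrophoresis; gain of signal analysed vs DMSO.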

The structures appear in SMILES notation. Values joined by “and” are separate entries in the source; they are usually repeats but may differ in a detail not shown here. Identical values can stand only once. Records with an inconclusive call do not appear. Some structures have more than one record in an assay (separate samples or runs), and their calls can disagree. Active and inactive are the calls of the source. How the source made its calls, unless noted: active means hit-call score of the fitted dose curve at least 0.9, where 1 is the maximum; inactive means score below 0.9.

Sequence of human Thyroid Receptor alpha (THRa1), THRA (gene 7067) (P10827 whole entry, looked up, the tested form may be a part): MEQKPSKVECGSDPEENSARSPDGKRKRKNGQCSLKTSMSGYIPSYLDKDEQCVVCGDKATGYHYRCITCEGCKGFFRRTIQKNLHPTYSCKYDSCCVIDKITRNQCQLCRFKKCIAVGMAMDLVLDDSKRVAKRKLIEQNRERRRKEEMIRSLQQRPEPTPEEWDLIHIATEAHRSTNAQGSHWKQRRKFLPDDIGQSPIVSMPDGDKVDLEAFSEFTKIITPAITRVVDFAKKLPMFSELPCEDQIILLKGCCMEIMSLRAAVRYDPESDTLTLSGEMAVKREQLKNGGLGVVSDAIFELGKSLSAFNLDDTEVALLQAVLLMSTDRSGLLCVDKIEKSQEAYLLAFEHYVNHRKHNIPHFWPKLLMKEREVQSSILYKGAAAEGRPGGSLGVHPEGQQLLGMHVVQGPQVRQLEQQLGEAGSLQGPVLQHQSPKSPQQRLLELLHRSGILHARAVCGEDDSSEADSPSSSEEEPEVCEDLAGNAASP
Sequence of E-selectin (Homo sapiens) (P16581 whole entry, looked up): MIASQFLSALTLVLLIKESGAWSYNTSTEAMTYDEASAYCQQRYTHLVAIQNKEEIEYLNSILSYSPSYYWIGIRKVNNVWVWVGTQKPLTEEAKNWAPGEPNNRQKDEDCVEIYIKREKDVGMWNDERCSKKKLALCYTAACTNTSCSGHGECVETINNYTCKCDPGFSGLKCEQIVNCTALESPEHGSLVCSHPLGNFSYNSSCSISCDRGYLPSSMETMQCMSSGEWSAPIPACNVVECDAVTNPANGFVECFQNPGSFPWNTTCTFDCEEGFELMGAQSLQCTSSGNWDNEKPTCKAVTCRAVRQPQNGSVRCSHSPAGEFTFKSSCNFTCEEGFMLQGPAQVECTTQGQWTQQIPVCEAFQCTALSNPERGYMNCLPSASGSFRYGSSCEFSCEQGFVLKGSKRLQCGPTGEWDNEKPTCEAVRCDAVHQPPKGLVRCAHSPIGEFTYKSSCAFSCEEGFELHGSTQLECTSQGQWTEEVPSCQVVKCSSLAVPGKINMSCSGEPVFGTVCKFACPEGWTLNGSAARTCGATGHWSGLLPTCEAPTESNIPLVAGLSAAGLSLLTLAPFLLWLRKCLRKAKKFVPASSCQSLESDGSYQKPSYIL
Sequence of human Vitamin D Receptor (VDR), VDR (gene 7421) (P11473 whole entry, looked up, the tested form may be a part): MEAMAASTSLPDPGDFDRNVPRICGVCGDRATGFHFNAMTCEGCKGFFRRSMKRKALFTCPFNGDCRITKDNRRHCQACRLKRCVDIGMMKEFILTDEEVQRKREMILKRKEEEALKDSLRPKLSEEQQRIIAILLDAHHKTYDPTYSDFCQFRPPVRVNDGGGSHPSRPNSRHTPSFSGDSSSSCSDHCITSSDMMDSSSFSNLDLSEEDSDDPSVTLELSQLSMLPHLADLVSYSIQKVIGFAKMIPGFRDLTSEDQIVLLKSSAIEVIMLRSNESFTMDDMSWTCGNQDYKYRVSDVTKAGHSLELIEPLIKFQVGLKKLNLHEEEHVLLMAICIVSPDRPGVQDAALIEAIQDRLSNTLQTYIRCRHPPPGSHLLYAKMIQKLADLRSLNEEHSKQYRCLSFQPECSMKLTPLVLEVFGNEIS

As to `OCCC(F)(F)C(F)(F)C(F)(F)C(F)(F)C(F)(F)C(F)(F)C(F)(F)C(F)(F)F`, the result in assay [1], in assay [2], in assay [3], in assay [4], in assay [5] and in assay [6] was inactive. Further, the result in [8], in assay [9] and in assay [10] was inactive. Moreover, the concentration at half-maximal activity (AC50) in assay [3] is 30 µM (active); in [4], 18.2 µM (active) and 18.6 µM (active); in assay [5], 42.5 µM (active) and 24.3 µM (active); in assay [6] it was 43.6 µM (active); in [7] it was 20 µM (active) and 27.8 µM (active) and 30 µM (active); in [8], 48.2 µM (active). Further, the concentration at half-maximal activity (AC50) in assay [9] is 48.6 µM (active); in assay [10], 100 µM (active).
Turning to `CCc1ccc(CCOc2ccc(CC3SC(=O)NC3=O)cc2)nc1` (stereo unspecified), the outcome in assay [1], in assay [2], in [3], in assay [4], in assay [5] and in assay [6] was inactive. Also, the result in assay [7], in assay [8] and in [10] was inactive.
In the case of `OC1CCC(C2CCCCC2)CC1` (stereo unspecified), the compound was classed as inactive in assay [1], in assay [2], in [3], in assay [4], in [5] and in assay [6]. Besides, the result in assay [7], in assay [8] and in assay [10] was inactive.
Consider `O=C(/C=C/c1ccc(O)cc1)CC(=O)/C=C/c1ccc(O)cc1`, for which the compound was classed as inactive in assay [1] and in assay [2].
Turning to `CC[C@H](C)[C@@H](C(=O)O)n1sc2ccccc2c1=O`, the call in assay [1], in [2], in [3], in assay [4], in [5] and in assay [6] was inactive. The result in assay [7], in assay [8] and in assay [10] was inactive.
As to `ClC1=C(Cl)C(Cl)(Cl)C(Cl)=C1Cl`, the AC50 in assay [1] is 17.5 µM (active); in [3], 7.17 µM (active); in assay [4], 8.21 µM (active); in assay [5], 7.92 µM (active); in [6], 7.06 µM (active); in assay [7] it was 4.6 µM (active). The concentration at half-maximal activity (AC50) in assay [8] is 9.46 µM (active). Also, the result in assay [1], in assay [2] and in assay [10] was inactive.
For `C#C[C@]1(O)CC[C@H]2[C@@H]3CCC4=CC(=O)CC[C@@H]4[C@H]3CC[C@@]21C`, the call in assay [1], in assay [2], in [4] and in assay [6] was inactive. Moreover, the AC50 in assay [3] was 11.5 µM (active); in [5], 6.01 µM (active); in assay [7], 7.59 µM (active); in assay [8] it was 5.01 µM (active).
Take `CC(C)(C)c1cc(C(C)(C)C)c(O)c(C(C)(C)C)c1`: the AC50 in assay [1] is 18.6 nM (active) and 320 nM (active). The result in assay [2], in assay [3], in [4], in [5], in [6] and in [7] was inactive. Further, in assay [8], the result was inactive.
`Nc1cccc2c(N)cccc12`: the compound was called inactive in [1], in assay [2], in assay [3], in assay [4], in [5] and in assay [6]. The result in [7], in [8] and in assay [10] was inactive.
For `CCCCCCCCCCCCCC[N+](C)(C)C`, the compound was classed as inactive in [1], in [2] and in assay [10]. Further, the AC50 in assay [2] was 26.7 µM (active); in assay [3] it was 8.8 µM (active); in assay [4], 3.83 µM (active); in assay [5], 2.17 µM (active); in [6], 1.69 µM (active); in [7], 2.1 µM (active). Also, the AC50 in assay [8] was 6.77 µM (active); in [9] it was 8.96 µM (active).
Consider `CCCCCCCCCCCCCCCS(=O)(=O)Oc1ccccc1`, for which the compound was classed as inactive in assay [1], in assay [2], in assay [3], in assay [4], in [5] and in [6]. Also, the result in assay [7], in [8], in [9] and in [10] was inactive.
With `C[C@@H]1C[C@H]2[C@@H]3CCC4=CC(=O)C=C[C@]4(C)[C@@]3(F)[C@@H](O)C[C@]2(C)[C@@]1(O)C(=O)COP(=O)(O)O`, the outcome in assay [1], in [2], in [3], in assay [4], in assay [5] and in assay [6] was inactive. In addition, the outcome in [7], in assay [8] and in assay [10] was inactive.
As to `Cc1ccc(S(=O)(=O)O)c(C)c1`, in assay [1], the AC50 is 58.6 µM (active) and the compound was called inactive. The compound was classed as inactive in [10].
For `C=C(C)C(=O)OCCC(F)(F)C(F)(F)C(F)(F)C(F)(F)C(F)(F)C(F)(F)F`, the compound was classed as inactive in assay [1], in assay [2], in [3], in assay [4], in assay [5] and in assay [6]. For the same compound, the outcome in [7], in [8], in [9] and in assay [10] was inactive.
Regarding `CCCCCCCCOC(=O)CCCCCCCCC(=O)OCCCCCCCC`, the outcome in assay [1], in assay [2], in assay [3], in assay [4], in [5] and in assay [6] was inactive. Besides, the result in assay [7] and in [8] was inactive.
With `c1ccc2c(c1)ccc1ccccc12`, in [1], the concentration at half-maximal activity (AC50) was 44.9 µM (active). The call in assay [2], in assay [3], in assay [4], in assay [5], in [6] and in assay [7] was inactive. The result in assay [8] and in assay [10] was inactive.

By AC50 is commonly meant the concentration at which the activity in the assay is half-maximal.
